In PubChem BioAssay (NCATS):
Inconclusive results are not listed. Active and inactive are the calls of the source. The call rests on the fitted dose curve; in most records, active means well fitted inhibition curve with a large enough effect in the repeat runs; inconclusive means weak or mixed curves; inactive means no such curve, though single readings can be large or run the other way.

What follows are compounds tested against Cytochrome P450 2C9 (Homo sapiens) (UniProt P11712) (assay: Cytochrome P450 family 2 subfamily C member 9 (CYP2C9) small molecule antagonists: luciferase biochemical (cell-free) qHTS assay (AID 1645842; further: nearly all actives have a fitted effect of over 55% in size)). Conditions: P450-Glo CYP2C9 enzyme assay, luciferin luminescence; series mostly up to 57.4 µM; activity change, negative = inhibition: at the top concentration.
Sequence of Cytochrome P450 2C9 (Homo sapiens) (P11712 whole entry, looked up): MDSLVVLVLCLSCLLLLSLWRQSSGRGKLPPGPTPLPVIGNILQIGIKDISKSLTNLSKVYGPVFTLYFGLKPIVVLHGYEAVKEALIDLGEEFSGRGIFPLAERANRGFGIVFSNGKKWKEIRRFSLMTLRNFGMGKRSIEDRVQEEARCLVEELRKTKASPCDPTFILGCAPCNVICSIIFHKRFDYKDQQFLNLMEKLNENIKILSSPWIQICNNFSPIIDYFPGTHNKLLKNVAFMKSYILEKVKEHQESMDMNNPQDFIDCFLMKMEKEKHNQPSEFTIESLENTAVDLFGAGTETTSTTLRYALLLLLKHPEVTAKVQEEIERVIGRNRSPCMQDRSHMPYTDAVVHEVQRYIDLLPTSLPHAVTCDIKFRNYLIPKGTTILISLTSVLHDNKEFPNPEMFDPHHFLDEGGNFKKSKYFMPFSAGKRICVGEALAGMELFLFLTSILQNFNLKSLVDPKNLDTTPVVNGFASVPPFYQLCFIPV
Method in brief: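 P450-Glo CYP2C9 system: proluciferin substrate with enzyme in mix containing 0.4% BSA, 10 min at room temperature, then NADPH regeneration solution added and incubated 1 h at 37C. Detection reagent stopped reaction; luminescence read after 20 min as RLU.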
On the % scale 0 is the no-effect control and ±100 the full control effect; potency means the concentration at half of the fitted maximal effect.

Row | Compound | Potency | activity change, negative = inhibition
1 | CCCn1cc2c(nc(NC(=O)Nc3ccc(OC)cc3)n3nc(-c4ccco4)nc23)n1 | 6.01 µM (active) | –
2 | Cc1cc(C(=O)Cn2cc(C#N)ccc2=O)c(C)n1Cc1ccccc1 | 16.9 µM (active) | –
3 | CCCCc1ccc(NS(=O)(=O)c2ccc(F)cc2)cc1 | 1.69 µM (active) | –
4 | CN(C)[C@@H]1CCc2[nH]c3ccc(NC(=O)c4ccc(F)cc4)cc3c2C1 | – | 4.19% (inactive)
5 | COc1cc(-c2nc(N[C@H](CO)Cc3ccccc3)ccc2C(=O)NCCOc2ccccc2)cc(OC)c1OC | 1.51 µM (active) | –
6 | c1ccc(-c2cnn3cc(-c4ccc(OCCN5CCOCC5)cc4)cnc23)cc1 | 3.38 µM (active) | –
7 | O=C(Nc1cc(C(F)(F)F)ccc1N1CCCCC1)c1ccncc1 | 2.13 µM (active) | –
8 | O=c1[nH]c2cccc(N3CCN(Cc4ccc(-c5ccccc5)cc4)CC3)c2o1 | 5.35 µM (active) | –
9 | CCCCC(=O)O | – | -5.37% (inactive)
10 | Fc1ccc2c(CCNCc3cccc(OCC(F)(F)C(F)F)c3)c[nH]c2c1 | 9.52 µM (active) | –
11 | O=C(CSc1nc2ccccc2c(=O)n1-c1ccccc1)Nc1ccc2c(c1)CCC2 | 2.68 µM (active) | –
12 | C=CS(=O)(=O)O | – | -0.458% (inactive)
13 | N#Cc1ccc(COc2ccc(-c3cccc4nc(NC(=O)C5CC5)nn34)cc2)cn1 | 10.7 µM (active) | –
14 | Nc1nc2c(s1)CCN(Cc1ccc(Cl)cc1)CC2 | 15.1 µM (active) | –
15 | Nc1c(CC(=O)O)cccc1C(=O)c1ccccc1 | – | -26.7% (inactive)
16 | Nc1ncnc2c1c(-c1ccc(Cl)cc1)nn2-c1cccc(-c2cnnn2Cc2cccc(-c3ccccc3)c2)c1 | 0.536 µM (active) | –
17 | CN(C)c1ccnc2sc3c(=O)n(N4CCCCCC4)cnc3c12 | 7.56 µM (active) | –
18 | Cc1nc(Nc2ccc(F)cc2)nc(N2CCc3ccccc3C2C)c1C (centres undefined) | 5.35 µM (active) | –
19 | COCCN(C(=O)c1cc(OC)c(OC)c(OC)c1)c1nc(-c2ccccc2)cs1 | 4.77 µM (active) | –
20 | COc1ccc2c(c1)C(C(=O)N(Cc1ccc(N(C)C)cc1)c1ccc(C(C)C)cc1)CCC2 (centres undefined) | 5.35 µM (active) | –

Row | Compound | Potency | activity change, negative = inhibition
21 | CCCC(CCC)C(=O)NCc1ccc2c(cnn2-c2ccccc2OC)c1 | 1.9 µM (active) | –
22 | C[C@@H](O[C@H]1OCCN(Cc2nn(P(=O)(O)O)c(=O)[nH]2)[C@H]1c1ccc(F)cc1)c1cc(C(F)(F)F)cc(C(F)(F)F)c1 | 13.1 µM (active) | –
23 | CCOC(=O)CCNc1cc(N2CCc3ccccc3CC2)nc(-c2cccnc2)n1 | 8.49 µM (active) | –
24 | O=C(NCc1ccc(OC(F)(F)F)cc1)C1c2c(F)cccc2C(=O)N1CCc1ccccn1 (centres undefined) | 3.79 µM (active) | –
25 | O=C(OCCO)c1ccccc1O | – | -4.16% (inactive)
26 | CCOC(=O)C1=Cc2ccc(C(F)(F)C(F)(F)F)cc2N=C(N)C1 | 12 µM (active) | –
27 | O=C(NCC(=O)N1CCCC1)Nc1ccc2cnccc2c1 | – | 3.08% (inactive)
28 | CCc1cc2c(cc1CC)CC(NCC(O)c1ccc(O)c3[nH]c(=O)ccc13)C2 (centres undefined) | – | -8.23% (inactive)
29 | CCN1CCC[C@@H]1CNC(=O)c1ccc2c(c1)NC(=O)c1cccc(C)c1S2 | – | -20% (inactive)
30 | CCNC1(C(N)=O)CCN(c2ncnc3c2nc(-c2ccccc2Cl)n3-c2ccc(Cl)cc2)CC1 | 2.13 µM (active) | –
31 | CCCCCCCCCC(=O)O | – | -2.97% (inactive)
32 | Cc1nnc(-c2ccc(-c3ccc(C(=O)Nc4ccc(O)c(N5CCN(C)CC5)c4)cc3)c(C)c2)o1 | – | -10.7% (inactive)
33 | CCC[C@@]1(CCc2ccccc2)CC(O)=C([C@H](CC)c2cccc(NS(=O)(=O)c3ccc(C(F)(F)F)cn3)c2)C(=O)O1 | 26.8 µM (active) | –
34 | CCOc1ccc(-n2c([C@@H](C)N(Cc3cccnc3)C(=O)Cc3ccc(OC(F)(F)F)cc3)nc3ncccc3c2=O)cc1 | 0.952 µM (active) | –
35 | COc1ccc(-c2cc3onc(-c4ccncc4)c3c(=O)n2C)cc1 | 0.952 µM (active) | –
36 | NC(N)=NC(=O)c1cnn(-c2cccc3ncccc23)c1C1CC1 | – | 6.12% (inactive)
37 | O=C(O)c1cccc(-c2ccc(-c3cn(C(=O)N4CCCCC4Cc4ccccc4)nn3)cc2)c1 (centres undefined) | 8.49 µM (active) | –
38 | CC(=O)Nc1cccc(Nc2ncnc(N3CCC(OCc4ccc(OC(F)(F)F)cc4)CC3)n2)c1C | 13.5 µM (active) | –
39 | Cc1[nH]cnc1C[C@H]1CCc2c(C)c3ccccc3n2C1=O | 0.19 µM (active) | –
